Sampled rows, rich in hits. Any-hit rate of the full collection: about 3.3%.
WRN helicase inh = blocks human WRN helicase; Q14191; WRN helicase unwinding, fluorescent forked duplex, kinetic; Potency, µM (highest dose often 114 µM), for the others: top-dose activity change, negative = inhibition, usual class: inhibitors; actives 0.46% (n = 360,000); also: potency is read from the fitted curve at half-maximal effect; nearly all actives have a fitted effect of over 55% in size
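Primary qHTS, 1536-well format. 20 nM WRN + compound, 15 min RT; start with 100 nM forked fluorophore/quencher duplex, 2 mM ATP (final); kinetic read ex 525/em 598 nm.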
USP2a block = blocks human ubiquitin-specific protease USP2a. USP2 core, Ub-CHOP2 coupled fluorogenic reporter, 485/531. Potency, µM (series often up to 38.3 µM), inactives show at the top dose activity change, negative = inhibition, actives largely listed as inhibitors. actives 0.01% (n = 330,000). AID 463254;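 also: potency is read from the fitted curve at half-maximal effect; plate controls were DMSO wells for no effect and full inhibition by NEM control for full effect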
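USP2 core (10nM final) preincubated 30min RT with compound in 20mM Tris-HCl pH 8.0, 2mM CaCl2, 2mM beta-mercaptoethanol, 0.05% CHAPS; 25nM Ub-CHOP2 plus 25nM reporter substrate added, fluorescence (Ex485/Em531) read after 60min.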
PI5P4Ka inh = PI5P4K alpha (human) kinase inhibition; max response, %; AID 652105; actives 1.2% (n = 330,000); P48426; PI5P4Kalpha enzyme, ADP-Glo luminescence, 60 min; active compounds read low; active = max response of -50% or lower; inconclusive = between -30% and -50%; inactive = -30% or higher; also: value at the top dose of about 77 µM
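Quantitative HTS of the MLSMR library against PI5P4Kalpha with substrate. ATP added last at 5 microM final; room temperature, 60 minutes. Remaining ATP depleted, ADP converted and read as luminescence.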
USP1-UAF1 inh = blocks the human USP1/UAF1 deubiquitinase complex | O94782 | recombinant USP1/UAF1, Ub-Rhodamine cleavage fluorescence | Potency, µM (titrated, usually from 57.1 µM), without a hit: at the highest dose activity change, negative = inhibition, actives largely listed as inhibitors | actives 0.23% (n = 390,000) | AID 743255; also: potency is read from the fitted curve at half-maximal effect; nearly all actives have a fitted effect of over 60% in size
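Step one: compound is pinned into 1nM USP1/UAF1 in HEPES pH 7.8 buffer with TCEP. Step two: 15 min room-temperature incubation. Step three: Ub-Rho (150nM final) starts cleavage, tracked by fluorescence over six one-minute reads.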
PLK1 PBD inh = blocks phosphopeptide binding to human PLK1 polo-box domain | P53350 | actives 2.8% (n = 360,000) | Potency, µM, for inactives: max response, negative = inhibition, usual class: inhibitors | Plk1 PBD binding of FITC phosphopeptide, fluorescence polarization; also: potency is read from the fitted curve at half-maximal effect; series mostly up to about 57 µM; nearly all actives have a fitted effect of over 65% in size
Starred values were filed as active, the others as inactive; ? = inconclusive; / = no result shown; [ ] = dose if it differs, or a comment. Unless noted, calls follow the shape of the dose curve; as a rule, active = well fitted curve in the direction sought with a large enough effect; inconclusive = small, poorly fitted or top-dose-only effect, or another doubt; inactive = no such curve, though single readings can be large; an effect the other way counts as inactive or inconclusive. Unless noted, % is scaled to controls: 0 for no effect and ±100 for the full control effect.

SMILES	WRN helicase inh	USP2a block	PI5P4Ka inh	USP1-UAF1 inh	PLK1 PBD inh
CCOc1ccc(C2C(C(=O)Nc3ccc(OC)cc3)=C(C)Nc3nc(SCc4ccc(Cl)cc4)nn32)cc1 (centres undefined)	/	/	/	-22%	/
CC[C@H](C)/C=C(C)/C=C/C(=O)Cc1cc(O)c(C)c(O)c1C=O	-6%[11.6 µM]	8%	-57*	?	-17%
COc1ccc(/C=C/C(=O)Nc2ccc(NC(C)=O)cc2)cc1S(=O)(=O)N1CCOCC1	-9%	8%	3	-1%	30µM*
Cc1nn(C(C)C(=O)NCCCN2CCCCCC2)c(=O)c2c1sc1ccccc12 (centres undefined)	-9%	2%	-3	-23%	27µM*
N#CCN(CC#N)C(=O)C1c2ccccc2Oc2ccccc21	7%	4%	-7	-12%	24µM*
CSc1ncc(Cl)c(C(=O)Nc2cccc(C)c2)n1	4%	-4%	-1	-17%	-7%
Cc1nn(-c2ccc(F)cc2)c(-n2cccc2)c1C(=O)NCCCN1CCN(c2cccc(Cl)c2)CC1	/	/	/	-24%	/
Cc1nn(CCC(=O)Nc2cc(F)ccc2F)c(=O)c2nn(-c3ccccc3)c(C)c12	/	/	/	-13%	/
Cc1ccc(C(=O)NCCN(C)C)c(C)c1	4%	0%	0	-13%	0%
O=[N+]([O-])c1cc(S(=O)(=O)C(F)(F)F)ccc1Sc1nc2ccccc2s1	?	3%	-6	-6%	13µM*
O=C(O)CSC(=S)N1CCCC1	6%	1%	0	?	-3%
Cc1cccc(NC(=O)CCS(=O)(=O)c2ccc3c(c2)n(C)c(=O)c(=O)n3C)c1C	/	/	/	-19%	/
CN1CCN(/C=N/c2c(C#N)cnn2-c2ccccc2)CC1	5%	-1%	-8	6%	27µM*
COc1ccc(CN2CC(C(=O)N3CC(C)CC(C)C3)CC2=O)cc1 (centres undefined)	0%	3%	7	0%	27µM*
[N-]=C=C1C(=O)NC(=O)C([n+]2ccc(-c3ccncc3)cc2)C1c1ccccc1C(F)(F)F (centres undefined)	-14%	-3%	-11	?	?
O=c1[nH]c(N2CCCCC2)nc2ncn(Cc3ccccc3)c12	5%	-1%	-19	-20%	27µM*
CCc1ccccc1NS(=O)(=O)c1ccc2c(c1)CCCN2C(=O)C1CCC1	/	/	/	2%	/
CCc1ccc(/C=C/C(=O)c2cc(Br)ccc(=O)c2O)cc1	-27%	0%	-29	?	21µM*
CC(C)COc1ccc(C(=O)CCN2CCCCC2)cc1	?	-1%	0	-18%	21µM*
C=CCSc1nc2[nH]ncc2c(=O)[nH]1	-4%	0%	-8	-9%	30µM*
Cc1ccc(C(=O)NCc2ccc3c(c2)OCO3)o1	3%	0%	-2	-20%	-7%
CC[n+]1c(/C=C2\Sc3ccccc3N2C)ccc2cccc(C)c21	50µM*	-2%	0	-15%	2%
COc1ccc(CNC(=O)c2sc3nc4n(c(=O)c3c2C)CCCCC4)cc1	/	/	/	-12%	/
O=C(Nc1cccnc1)c1ccc2nc(-c3ccccc3)c(-c3ccccc3)nc2c1	-8%	2%	5	-7%	-14%
O=c1[nH]cnc2c1sc(=S)n2-c1ccccc1	1%	-1%	-28	-3%	7.5µM*
SMILES	WRN helicase inh	USP2a block	PI5P4Ka inh	USP1-UAF1 inh	PLK1 PBD inh
CCc1nn2c(N)c(/C=C3\C=Nc4ccccc43)c(=O)nc2s1	-19%	-1%	0	-4%	-15%
O=C(O)c1cccc(NC2=C(Cl)C(=O)c3ccccc3C2=O)c1	-11%[11.6 µM]	10%	-69*	?	17µM*
N#Cc1ccc(NC(=O)Cn2c3[n+](c4ccc(C(F)(F)F)cc42)CCCCC3)cc1	1%	0%	?	-14%	24µM*
COc1ccc(NC(=O)Cn2nnc(C(=O)NCc3ccc4c(c3)OCO4)c2N)cc1	-33%[57.1 µM]	0%	-6	?	-18%
O=C1/C(=C/c2ccc(Cl)cc2)SC(=S)N1CCC(=O)N1CCCCC1CCO (centres undefined)	-7%	-3%	9	-16%	-7%
CCOc1ccccc1C(=O)Nc1ccc(S(=O)(=O)Nc2onc(C)c2C)cc1	/	/	/	-8%	/
COc1ccc(C2/C(=C(/O)c3ccc(F)cc3)C(=O)C(=O)N2c2ccccn2)cc1OC (centres undefined)	?	4%	-19	-21%	12µM*
O=C(NC(=S)N1CCCc2ccccc21)c1ccccc1	8%	2%	-16	-11%	-17%
Cc1cccc(NC(=O)CSc2nnc(NC(=O)CN3CCCCC3)s2)c1	/	1%	/	/	/
Cn1c(=O)n(C)c2cc(CNCc3ccccc3Cl)ccc21	/	/	/	9%	/
O=C1NC(=O)/C(=C/c2ccc(-c3cc(C(=O)O)ccc3Cl)o2)S1	-10%[11.6 µM]	-2%	-82*	?	?
CCOc1cccc2sc(N(Cc3cccnc3)C(=O)C3CCCCC3)nc12	/	/	/	1%	/
CCn1nc([N+](=O)[O-])c(C(C#N)c2nc3ccccc3n2C)c(Cl)c1=O (centres undefined)	-21%	1%	-13	-19%	?
O=C(Nc1nc2ccc(S(=O)(=O)N3CCCCC3)cc2s1)c1ccncc1	-6%	-5%	-9	-13%	-20%
NS(=O)(=O)c1ccc(N=Nc2c(=O)[nH]n3c(=O)c4c([nH]c23)CCCC4)cc1	-22%	-7%	-62*	?	-15%
CC(C)OC(=O)CC(=O)CSc1nc(-c2ccc(F)cc2)cc(-c2ccccc2)c1C#N	9%	2%	-8	-13%	24µM*
O=[N+]([O-])c1ccccc1/C=N/n1c(C(F)(F)F)n[nH]c1=S	3%	1%	-29	-10%	27µM*
Oc1c(N=Nc2ccc(F)cc2)ccc2ccccc12	-29%	2%	-1	-16%	9.5µM*
CCOC(=O)c1sc2nc(N3CCOCC3)c3c(c2c1N)CCCC3	8%	6%	0	-10%	-2%
O=[N+]([O-])c1ccc(C(=S)N2CCCC2)cc1	-2%	1%	-8	-18%	21µM*
O=C1NC(=S)SC1=C1CCCC1	45µM*	-7%	?	-12%	?
CCC1CN(C(=O)Nc2cccc3c2CCCC3)c2cc(C)ccc2O1 (centres undefined)	/	/	/	-25%	/
COCCNC(=O)Cn1cc(/C=N/NC(=O)c2ccc(Oc3ccc(O)cc3)cc2)c2ccccc21	-13%	6%	-107*	?	?
CCC(C(=O)N1CCN(c2ncccn2)CC1)c1ccccc1 (centres undefined)	2%	0%	-15	-18%	24µM*
COc1cc(C(=O)OCC2CC(c3ccccc3)=NO2)cc(OC)c1OC (centres undefined)	0%	2%	-7	-13%	-14%
CCOC(=O)Cc1cnc(NC(=O)CSc2nc(N)cc(=O)[nH]2)s1	-9%	0%	-16	-12%	17µM*
CC1=Nc2ccccc2/C1=C/c1c(N)n2c(S(=O)(=O)C(C)C)nsc2nc1=O	?	0%	-76*	?	-26%
CCOc1ccc(C(=O)N2CCC(c3ccncc3)CC2)cc1	/	/	/	5%	/
N#CC(C#N)=C1C=C2C=C(N3CCCCCC3)CCC2CC1 (centres undefined)	15µM*	?	0	4µM*	-67%

Source: PubChem (National Center for Advancing Translational Sciences (NCATS))
